Source: PubChem BioAssay AID1159606 (Sanford-Burnham Center for Chemical Genomics, 2016)
In all, about 360,000 compounds went through this assay and about 7,300 (2%) were called active. For the sample, actives were picked, then their nearest neighbours and some compounds at random. A number with no mark means an inactive call. No stated cut-off is given here; in the data, active means inhibition above about 50%; inactive means the rest.

Assay: inhibitors of TWEAK-Fn14 signaling, primary screen, luciferase reporter cells, uHTS (AID 1159606)
Conditions: TWEAK-stimulated Fn14 reporter cells, luciferase luminescence, 8 h; at 10 µM; stronger effect = higher value
Molecule `O=C(OCC(=O)N1CCOCC1)c1ccc(N2CCOCC2)c([N+](=O)[O-])c1` has an inhibition of -16.3%.
Work on `O=C1CCC(=O)N1c1ccc(NCCc2ccccc2F)c([N+](=O)[O-])c1` yielded an inhibition of -12.8%.
Molecule `COc1ccc(NC(=O)CN(C)C(=O)/C=C/c2cn(Cc3ccccc3)nc2-c2cccnc2)cc1` has an inhibition of -11.2%.
`COc1ccc(NC(=O)CCCC(=O)c2ccccc2)cc1` showed an inhibition of -22.6%.
With `Cc1ccc(C(=O)N/C(=C\c2cccs2)C(=O)NCCc2ccccn2)cc1C` the inhibition was 5.63%.
Molecule `COC(=O)C(Cc1c[nH]c2ccccc12)NC(=O)CCNC(=O)c1ccco1` (stereo not drawn) has an inhibition of -24.2%.
With `CCOc1ccc(N/C=C/C(=O)c2ccccc2)cc1` the inhibition was 70.8% (active).
With `COc1nc(N(C)C)nc(N2CC(=O)N(CCNS(=O)(=O)c3ccc(C)cc3)C2=N)n1` the inhibition was -3.28%.
With `C=C1C(=O)OC2C1CCC(C)=CCCC1(C)OC21` (stereo not drawn) the inhibition was 81.5% (active).
Work on `O=C(Nc1ccc(N2CCOCC2)cc1)c1cccc2c(-c3ccc(F)c(F)c3)coc12` yielded an inhibition of -28%.
`COc1ccc(-c2c(C)cc3oc(=O)cc(-c4ccccc4)c3c2C)cc1OC` showed an inhibition of -10.1%.
With `COc1ccc(CCc2nc(-c3cccs3)no2)cc1` the inhibition was -31.5%.
With `CCN1CCN(CCNC(=O)c2ccc3c(c2)NC(=O)/C(=C\c2cccc(Cl)c2)S3)CC1` the inhibition was -66.6%.
Molecule `COc1cc(C(O)c2nc(-c3cccc(C(=O)O)c3)cs2)ccc1F` (stereo not drawn) has an inhibition of -19.5%.
With `COc1ccccc1OCCCC(=O)Nc1ccc2c(c1)OCCO2` the inhibition was -33.3%.
With `O=C(NC1CCCCC1)n1c(=O)oc2cc(S(=O)(=O)N3CCCCC3)ccc21` the inhibition was -2.85%.
Work on `CCCCN1C(=O)C(CC(=O)NCc2cccs2)CC(C(=O)N2CCCCCC2)=C1C` (stereo not drawn) yielded an inhibition of -6.58%.
Molecule `O=C(Nc1ccc(Cl)cc1)/C(=C1\CCCN1)[N+](=O)[O-]` has an inhibition of -36.6%.
`COc1ccc(N2CCN(C(=O)CNS(=O)(=O)c3ccc(C)c(C)c3)CC2)cc1` showed an inhibition of 4.34%.
For `COC(=O)C1[C@H]2SC(C)(C)C(C(=O)OC)N2C(=O)N1Cc1nc2ccccc2s1` (stereo partly drawn), the inhibition was 10%.
In the case of `CC1(C(=O)O)CCCN(C(=O)/C=C/c2ccccc2)C1` (stereo not drawn), the inhibition is reported as 3.38%.
`O=C(c1ccccc1)N1CCN(C(=O)c2cc3nc(-c4ccccc4)cc(C(F)(F)F)n3n2)CC1` showed an inhibition of 12%.
For `Cc1nccn1CCC1CCCCN1C(=O)CCc1nnc(-c2ccsc2)o1` (stereo not drawn), the inhibition was -14.9%.
For `C=CCn1c(C)cc(C2=NNC(=NCC)SC2)c1C`, the inhibition was 107% (active).
With `C=CCNc1nc(N)c(C(=C(C#N)C#N)c2ccccc2)s1` the inhibition was 17.7%.
Work on `CCCCNC(=O)CSc1nc2ccc(NC(=O)CSc3nnc(N)s3)cc2s1` yielded an inhibition of 23.8%.
With `O=C(OCC(=O)N1CCCC1)c1ccco1` the inhibition was 70.7% (active).
`CCOC(=O)c1c(NC(=S)NC(=O)/C=C/c2cccs2)sc(C)c1C` gave an inhibition of 20.2%.
With `O=C1CC(NNc2ccccc2)C(=O)N1c1cccc(Cl)c1` (stereo not drawn) the inhibition was 15.1%.
Work on `CCc1ccccc1N1CN(Cc2ccco2)CNC1=S` yielded an inhibition of -34%.
In the case of `COc1cccc2cc(C(N)=O)/c(=N\NC(=O)c3ccccc3)oc12`, the inhibition is reported as 91.4% (active).
In the case of `OC(CN=c1sc2ccccc2n1CC(O)COc1ccccc1)COc1ccccc1` (stereo not drawn), the inhibition is reported as 70.7% (active).
`CCOC(=O)c1cc(C)sc1NC(=O)C1CCC1` showed an inhibition of 13.5%.
With `Cc1ccc(NC(=O)CC2S/C(=N/N=C3\CCCc4ccccc43)NC2=O)cc1` (stereo not drawn) the inhibition was 11.1%.
`COC(=O)c1ccccc1NC(=O)CSc1n[nH]c(-c2ccncc2)n1` showed an inhibition of -4.67%.
Work on `COC(=O)c1ccc2nc(-c3cccc(Br)c3)c(Cc3ccccc3C(F)(F)F)n2c1` yielded an inhibition of -11.5%.
In the case of `COc1cc(C(O)c2nc(-c3cnn(C)c3)cs2)ccc1F` (stereo not drawn), the inhibition is reported as -2.28%.
`NC(=O)Nc1ccccc1C(=O)NCCc1ccccc1` gave an inhibition of 11.8%.
Work on `O=c1c(/C=N/O)coc2ccc(Cl)cc12` yielded an inhibition of -3.08%.
Molecule `O=C(Nc1cccc(Cl)c1)Nc1ccccc1NS(=O)(=O)c1cccs1` has an inhibition of 10.4%.
`Fc1ccc(/C=N/n2c(COc3ccccc3)n[nH]c2=S)cc1` showed an inhibition of -16.7%.
In the case of `CC(=O)c1ccc(N2CCN(C(=O)CCc3ccccc3)CC2)cc1`, the inhibition is reported as -0.25%.
Molecule `CC(NC(=O)CCCC1CCCCC1)c1ccc(S(N)(=O)=O)cc1` (stereo not drawn) has an inhibition of 11.9%.
For `Cc1ccccc1-c1csc(C(O)c2cccc(Cl)c2)n1` (stereo not drawn), the inhibition was -4.88%.
`O=C(N/N=C/c1cc([N+](=O)[O-])ccc1O)/C(=C\c1cccs1)NC(=O)c1ccccc1` gave an inhibition of 5.24%.
With `Cc1nc2cc(NC(=O)Nc3cccc(F)c3)ccc2n1C` the inhibition was 81.1% (active).
For `COc1ccc(NC(=O)CN(C)C(=O)Cc2coc3cc(C)c(C)cc23)cc1`, the inhibition was -4.06%.
For `Cc1cnc(NC(=O)c2ccccn2)s1`, the inhibition was 55.5% (active).
In the case of `COC(=O)CC1=NN(c2ccccc2)C(=O)C1`, the inhibition is reported as -14.8%.
For `OCCc1ccc(NCCc2ccco2)cc1`, the inhibition was -21.3%.
Work on `Oc1ccc2nc(Cc3ccccc3)[nH]c2c1` yielded an inhibition of -12.2%.
In the case of `CC[C@H]1CN2CCc3cc(OC)c(OC)cc3[C@@H]2C[C@@H]1C[C@H]1NCCc2cc(OC)c(OC)cc21`, the inhibition is reported as 98% (active).
Work on `CC[C@@H]1CC2=C(C(=O)OC(C)(C)O2)[C@@H](CC)O1` yielded an inhibition of 1.77%.
With `Cc1ccc(S(=O)(=O)N(C)c2ccc(OCC(=O)OCC(=O)N(CC#N)c3ccccc3)cc2)cc1` the inhibition was -12%.
With `O=C(Nc1cccc(Cl)c1)C1CCCN(c2cnccn2)C1` (stereo not drawn) the inhibition was -12.7%.
For `CCOC(=O)C1=C(C)N=c2s/c(=C\C(=O)OC)c(=O)n2C1c1ccc(OC)cc1` (stereo not drawn), the inhibition was 87.1% (active).
For `CSc1nc(-c2ccccc2)nc(C(Cl)Cl)n1`, the inhibition was 65.2% (active).
Molecule `COC(=O)c1cc(=O)n(-c2c(Cl)cc(C(F)(F)F)cc2Cl)[nH]1` has an inhibition of 7.88%.
In the case of `Cc1ccc(N(Cc2cc(=O)[nH]c3ccccc23)C(=O)CCl)cc1`, the inhibition is reported as 52.1% (active).
`CCN(CC)CCOc1ccc2c(c1)C(=NNC(=O)c1ccccn1)c1cc(OCCN(CC)CC)ccc1-2` showed an inhibition of -85.7%.
Molecule `CN1CCN(C(=O)c2ccc(NC(=O)c3ccc(Br)o3)cc2)CC1` has an inhibition of 2.47%.
In the case of `Cc1nnc(SC(C(=O)Nc2cc(Cl)cc(Cl)c2)c2ccccc2)[nH]c1=O` (stereo not drawn), the inhibition is reported as -1.44%.
In the case of `COC(=O)[C@]12CCCCC=C1N(Cc1ccco1)C(=O)[C@H](CC(=O)NCC1CCCCC1)C2`, the inhibition is reported as -2.8%.
In the case of `O=C(Nc1ccc2c(c1)OCCO2)c1ccc(Cl)c(S(=O)(=O)N2CCCCC2)c1`, the inhibition is reported as 56.7% (active).
`CCc1ccc([C@@H]2CC(=O)[C@@H]3CN(S(=O)(=O)c4ccc(C)cc4)[C@H](c4ccc(Cl)cc4)C[C@@H]3N2S(=O)(=O)c2ccc(C)cc2)cc1` gave an inhibition of -18.3%.
Molecule `N#Cc1ccc(-c2ccc(F)cc2)nc1Sc1ccccc1` has an inhibition of -0.84%.
Molecule `CC(Nc1ccc([N+](=O)[O-])cc1[N+](=O)[O-])c1ccccc1` (stereo not drawn) has an inhibition of -18.4%.
With `COc1ccc(/C=N/Nc2ncnc3sc4c(c23)CCCC4)cc1O` the inhibition was 91.4% (active).
With `Cc1nc(-c2ccc(NC(=O)c3cccs3)cc2)cs1` the inhibition was 69% (active).
In the case of `O=C(COC(=O)/C=C/c1cn(-c2ccccc2)nc1-c1cccnc1)Nc1ccc(Cl)cc1Cl`, the inhibition is reported as -65%.
With `Cc1ccc(C)c(NC(CC(=O)c2ccccc2)C(=O)OCC(=O)c2cccs2)c1` (stereo not drawn) the inhibition was -31.8%.
`CN(C)C1CN(Cc2cn(Cc3ccccc3)nn2)S(=O)(=O)C1` (stereo not drawn) showed an inhibition of 7.88%.
In the case of `CCOC(=O)c1c(-c2ccccc2)oc2cc(Br)c(O)c(C=O)c12`, the inhibition is reported as 97.5% (active).
`CC1CC(=S)Nc2ccccc2N1Cc1ccccc1` (stereo not drawn) gave an inhibition of 13.5%.
For `COc1ccc(OC)c(C(=O)c2coc3ccc(O)c(CN4CCOCC4)c23)c1`, the inhibition was 28.4%.
`O=C1NNC(c2ccccc2)=N/C1=C\c1ccc(Cl)cc1` showed an inhibition of 16.8%.
With `CC(=O)NC(C(=O)NCC(N)=O)C(C)C` (stereo not drawn) the inhibition was -1.22%.
`CNC(=O)C1CCN(S(=O)(=O)c2c(C)noc2/C=C/c2cccc(C)c2)CC1` showed an inhibition of -21.5%.
With `O=S1(=O)CC(N2CCN(CCO)CC2)CN1Cc1cn(Cc2ccc(Cl)cc2)nn1` (stereo not drawn) the inhibition was -0.1%.
With `COc1ccc(CN2C(=O)C(CC(=O)NC3CCCCC3)CC(C(=O)N3CCOCC3)=C2C)cc1` (stereo not drawn) the inhibition was -7.48%.
Molecule `CCCCN(CC)C(=O)c1ccccc1Oc1ccccc1` has an inhibition of 11.6%.
Molecule `O=S1(=O)CC(N2CCN(CCO)CC2)CN1Cc1cn(Cc2cccc(Cl)c2)nn1` (stereo not drawn) has an inhibition of 13.2%.
In the case of `COCCCNC(=O)Cc1ccc(-n2c(C)nc3cccnc32)cc1`, the inhibition is reported as 84.3% (active).
`Cc1cc(NS(=O)(=O)c2ccc(NC(=O)c3cccnc3)cc2)nc(C)n1` showed an inhibition of 14.2%.
For `CN(c1ccc2nc3ccccc3c(=O)n2n1)C1CCCCC1`, the inhibition was 105% (active).
In the case of `Cc1cccc(C(=O)Nc2nnc(S(=O)(=O)N3CCCCCC3)s2)c1`, the inhibition is reported as -46.1%.
With `CN1C(=O)c2ccc(NC(=O)C3CCCCC3)cc2C1=O` the inhibition was -18.9%.
`CCC1(c2ccccc2)NC(=O)N(CC(=O)c2ccc3c(c2)OCO3)C1=O` (stereo not drawn) gave an inhibition of 1.98%.
With `COC(=O)c1cc(Oc2ccc(S(=O)(=O)N3CCOCC3)cc2[N+](=O)[O-])cc(C(=O)OC)c1` the inhibition was 3.34%.
`COc1cccc(NC(=O)CC(c2ccc(OC(C)C)cc2)c2ccccc2OC)c1` (stereo not drawn) showed an inhibition of -21.3%.
`CC(=O)c1c(C)n(-c2ccc(C)cc2)c2ccc(O)cc12` gave an inhibition of 15.6%.
For `CCCNC(=O)c1cc2c(c(-c3cccc(-c4ccc(C#N)cc4)c3)n1)[C@@H](CCO)N(C(=O)CC)C2`, the inhibition was -20.1%.
`O=C(N/N=C/c1ccccn1)c1cccc(NC(=O)c2ccc(Cl)cc2)c1` showed an inhibition of 9.71%.
